Where “and” joins values, the source holds several entries; their conditions need not be identical. Equal values may be shown once. Unmarked numbers belong to inactive results.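 Rule for the calls: active = AUC reduced over 20% with Padj below 0.05 in at least 2 of 3 replicates; inactive = otherwise.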
Test system: Bacteroides uniformis
Assay: growth AUC relative to DMSO control (median of replicates) (fraction); higher = more growth (less inhibition), active = hit call of the paper
Settings: 20 µM; 24 h
How it was run: (§1)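 OD600 was recorded every hour for 24 h in anaerobic monocultures of gut bacteria kept at 37 °C in mGAM, seeded at OD600 0.05 and given 20 µM compound in 1% DMSO. The area under each growth curve was scaled to the plate median of solvent-only wells, or to row and column medians for the industrial chemical plate. Before this step, the minimum OD was set to 0. Reported values are medians of three biological replicates run on separate days.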

SMILES | growth AUC
Nc1cc(Cl)cc(C(=O)O)c1Cl | 0.958
CCOP(=S)(OCC)Oc1cnccn1 | 0.982
O=C(O)C(F)(F)C(F)(F)C(F)(F)C(F)(F)C(F)(F)C(F)(F)C(F)(F)C(F)(F)F | 1.02
CCOP(=S)(OCC)SCSCC | 0.986
CCOCn1c(-c2ccc(Cl)cc2)c(C#N)c(Br)c1C(F)(F)F | 0.943
CCS(=O)(=O)c1cccnc1S(=O)(=O)NC(=O)Nc1nc(OC)cc(OC)n1 | 0.974
CCNc1nc(NC(C)C)nc(SC)n1 | 1
CN1COCN(Cc2cnc(Cl)s2)/C1=N/[N+](=O)[O-] | 0.988
COP(=S)(NC(C)C)Oc1ccccc1C(=O)OC(C)C (stereo not drawn) | 0.872
COC(=O)C(C)(Cl)Cl | 0.968
CCCCOCN(C(=O)CCl)c1c(CC)cccc1CC | 0.954
CC1(C)C(C=C(Cl)Cl)C1C(=O)OC(C#N)c1ccc(F)c(Oc2ccccc2)c1 (mixture of isomers) | 0.98
CCOC(=O)CC(SP(=O)(OC)OC)C(=O)OCC (stereo not drawn) | 0.972
CCNc1nc(Cl)nc(NC(C)C)n1 | 1.01
Cc1cccc(C)c1N | 1.06
CN(C)C(=O)Nc1ccc(Cl)cc1 | 1.02
CCCCNC(=O)n1c(NC(=O)OC)nc2ccccc21 | 1.02
N#Cc1cc(I)c(O)c(I)c1 | 0.799 (active)
CCOP(=S)(OCC)Oc1cc(Cl)c(Br)cc1Cl | 0.966
Cc1cnc(C2=NC(C)(C(C)C)C(=O)N2)c(C(=O)O)c1 (stereo not drawn) | 1.01

SMILES | growth AUC
CC1(C)CCC(Cc2ccc(Cl)cc2)C1(O)Cn1cncn1 (stereo not drawn) | 0.937
CCCN(CCC)c1c([N+](=O)[O-])cc(S(C)(=O)=O)cc1[N+](=O)[O-] | 0.954
Cc1occc1C(=O)Nc1ccccc1 | 1
CCCOCC(=Nc1ccc(Cl)cc1C(F)(F)F)n1ccnc1 | 0.913
Nc1cc(Cl)cc(Cl)c1 | 1.04
O=C(O)COc1cc(Cl)c(Cl)cc1Cl | 1.01
Cc1cc(Cl)ccc1N=CN(C)C | 1.02
CNC(=O)Oc1cc(C)cc(C(C)C)c1 | 1.04
CCOc1cc(Oc2ccc(C(F)(F)F)cc2Cl)ccc1[N+](=O)[O-] | 0.992
O=[N+]([O-])c1c(Cl)c(Cl)c(Cl)c(Cl)c1Cl | 0.917
CC(Cc1ccc(C(C)(C)C)cc1)CN1CCCCC1 (stereo not drawn) | 1.02
CNC(=O)c1cc(C#N)cc(C)c1NC(=O)c1cc(Br)nn1-c1ncccc1Cl | 0.995
O=P(Oc1ccccc1)(Oc1ccccc1)Oc1ccccc1 | 0.923
CC(=NC#N)N(C)Cc1ccc(Cl)nc1 | 1 and 0.993
CO/N=C(/C1=NOCCO1)c1ccccc1Oc1ncnc(Oc2ccccc2Cl)c1F | 0.963
Cc1ccn2nc(S(=O)(=O)Nc3c(F)cccc3F)nc2n1 | 1.06
N#Cc1c(Cl)c(Cl)c(Cl)c(C#N)c1Cl | 0.218 (active)
C=CCC1=C(C)C(OC(=O)[C@@H]2[C@@H](C=C(C)C)C2(C)C)CC1=O (stereo partly drawn) | 1.01
O=C(O)CNCP(=O)(O)O | 0.977

Test system: Bifidobacterium longum subsp. longum
Assay: as above
Settings: 20 µM; 24 h
How it was run: as §1

SMILES | growth AUC
Nc1cc(Cl)cc(C(=O)O)c1Cl | 1.04
CCOP(=S)(OCC)Oc1cnccn1 | 1.04
O=C(O)C(F)(F)C(F)(F)C(F)(F)C(F)(F)C(F)(F)C(F)(F)C(F)(F)C(F)(F)F | 1.03
CCOP(=S)(OCC)SCSCC | 1.01
CCOCn1c(-c2ccc(Cl)cc2)c(C#N)c(Br)c1C(F)(F)F | 1.04
CCS(=O)(=O)c1cccnc1S(=O)(=O)NC(=O)Nc1nc(OC)cc(OC)n1 | 0.995
CCNc1nc(NC(C)C)nc(SC)n1 | 0.988
CN1COCN(Cc2cnc(Cl)s2)/C1=N/[N+](=O)[O-] | 0.984
COP(=S)(NC(C)C)Oc1ccccc1C(=O)OC(C)C (stereo not drawn) | 1.02
COC(=O)C(C)(Cl)Cl | 1.02
CCCCOCN(C(=O)CCl)c1c(CC)cccc1CC | 0.996
CC1(C)C(C=C(Cl)Cl)C1C(=O)OC(C#N)c1ccc(F)c(Oc2ccccc2)c1 (mixture of isomers) | 0.975
CCOC(=O)CC(SP(=O)(OC)OC)C(=O)OCC (stereo not drawn) | 0.996
CCNc1nc(Cl)nc(NC(C)C)n1 | 1.02
Cc1cccc(C)c1N | 1.04
CN(C)C(=O)Nc1ccc(Cl)cc1 | 0.99
CCCCNC(=O)n1c(NC(=O)OC)nc2ccccc21 | 0.984
N#Cc1cc(I)c(O)c(I)c1 | 0.941
CCOP(=S)(OCC)Oc1cc(Cl)c(Br)cc1Cl | 0.954
Cc1cnc(C2=NC(C)(C(C)C)C(=O)N2)c(C(=O)O)c1 (stereo not drawn) | 1.03

SMILES | growth AUC
CC1(C)CCC(Cc2ccc(Cl)cc2)C1(O)Cn1cncn1 (stereo not drawn) | 1.03
CCCN(CCC)c1c([N+](=O)[O-])cc(S(C)(=O)=O)cc1[N+](=O)[O-] | 0.948
Cc1occc1C(=O)Nc1ccccc1 | 1.02
CCCOCC(=Nc1ccc(Cl)cc1C(F)(F)F)n1ccnc1 | 1.03
Nc1cc(Cl)cc(Cl)c1 | 1.08
O=C(O)COc1cc(Cl)c(Cl)cc1Cl | 0.708
Cc1cc(Cl)ccc1N=CN(C)C | 0.981
CNC(=O)Oc1cc(C)cc(C(C)C)c1 | 1.19
CCOc1cc(Oc2ccc(C(F)(F)F)cc2Cl)ccc1[N+](=O)[O-] | 1.03
O=[N+]([O-])c1c(Cl)c(Cl)c(Cl)c(Cl)c1Cl | 0.808
CC(Cc1ccc(C(C)(C)C)cc1)CN1CCCCC1 (stereo not drawn) | 0.99
CNC(=O)c1cc(C#N)cc(C)c1NC(=O)c1cc(Br)nn1-c1ncccc1Cl | 0.999
O=P(Oc1ccccc1)(Oc1ccccc1)Oc1ccccc1 | 0.919
CC(=NC#N)N(C)Cc1ccc(Cl)nc1 | 1.03 and 0.979
CO/N=C(/C1=NOCCO1)c1ccccc1Oc1ncnc(Oc2ccccc2Cl)c1F | 0.845
Cc1ccn2nc(S(=O)(=O)Nc3c(F)cccc3F)nc2n1 | 1.03
N#Cc1c(Cl)c(Cl)c(Cl)c(C#N)c1Cl | 0.782 (active)
C=CCC1=C(C)C(OC(=O)[C@@H]2[C@@H](C=C(C)C)C2(C)C)CC1=O (stereo partly drawn) | 1
O=C(O)CNCP(=O)(O)O | 1.05
